This is an account of results in PubChem BioAssay (EPA / NIEHS).

Each structure is given as a SMILES string. The source made the active and inactive calls. How the source made its calls: active means hit-call score of the fitted dose curve at least 0.9, where 1 is the maximum; inactive means score below 0.9.

Read-out in this assay: Protein phosphatase 2A (PPP2R4), PTPA (gene 5524)
The assay can be described thus: LTEA_HepaRG_PPP2R4: Life Technologies and Expression Analysis (LTEA) Assay for Protein phosphatase 2A (PPP2R4) using HepaRG (AID 2283522). Conditions: mRNA level, 48 h; actives raise or lower the signal. Here is the method:
LTEA_HepaRG is a cell based, multiplexed-readout assay that uses HepaRG, a human liver cell line, with measurements taken at 48 hours after chemical dosing on a 96-well plate.LTEA_HepaRG_PPP2R4 is one of 102 assay component(s) measured in the LTEA HepaRG cell culture assay. It is a marker of Cell proliferation, survival, death.Data from the assay component LTEA_HepaRG_PPP2R4 was analyzed into 1 endpoint. This assay endpoint, LTEA_HepaRG_PPP2R4, was analyzed with bidirectional fitting relative to DMSO as the negative control and baseline of activity. Using a type of inducible reporter, measures of mRNA induction for gain or loss-of-signal activity can be used to understand regulation of transcription factor activity. To generalize the intended target to other relatable targets, this assay endpoint is annotated to the phosphatase intended target family, where the subfamily is serine/threonine phosphatase.
A total of 1060 chemcials from the ToxCast library were tested in eight-point concentration-response experiments. Cell culture and cytotoxicity assays were conducted at Thermo Fisher Scientific's Custom Services facility (Madison, WI). A single lot of human HepaRG cells (Thermo Fisher Scientific, Frederick, MD) was used for the cell culture experiments. 96-well format collagen type I coated plates of human HepaRG cells were prepared using established methods. Briefly, cryopreserved HepaRG cells were thawed, plated at a density of approximately 100,000 cells/well in HepaRG Thaw, Plate, and General Purpose media (HPRG770, Thermo Fisher Scientific), and incubated for 48 hours. 0.5% DMSO was selected as vehicle control to balance the requisite need of DMSO in HepaRG cultures to maintain differentiation (for example, baseline metabolism, proportions of hepatocytes vs. cholangiocytes), while enabling further hepatic receptor pathway activation (for example, PXR and CAR) in response to chemical exposure. 48 hours after plating, the culture medium was replaced with HepaRG Serum-Free Incudtion Media. Cells were exposed to each test chemical in duplicate and maintained in CO2 incubators for another 48 hours. Chemical plates were thawed to room temperature and 200x concentrations of treatment groups were prepared. 8-point conentration-reponse curves were made with the highest exposure at 100 uM, followed by half-log dilutions, all in 0.5% DMSO. Each test plate contained variouse controls, induction positive controls (1mM phenobarbital), cytotoxicity positive controls ([…] aflatoxin B1), vehicle controls (0.5% DMSO), and total lysis controls (0.5% DMSO). Cell morphology images were taken using an Essen IncuCyte FLR automated microscope, with six 96-well plates imaged in about 24 minutes. Images were captured and exported and JPEG files. Spent culture media was transfered to black-well plates for the LDH assay, and remaining media was sorted at -80 C for later use. Cells were treated with RLT buffer and frozen until shipped for gene expression analysis. Total RNA was isolated from the cell suspension in 75 uL of Buffer RLT (Qiagen, Germantown, MD 20874) by Quintiles/Expression Analysis (Durham, NC) using a custom isolation procedure. Total RNA from each plate well was transferred to a preamplification plate. Fluidigm's 96.96 Dynamic ArrayTM (Fluidigm, Amsterdam, the Netherlands) technology was used for gene expression analyses by quantitative reverse transcription polymerase chain reaction (qRT-PCR, performed by Quintiles/Expression Analysis, Durham, NC)89. Standard TaqManTM Assays (Applied Biosystems/ThermoFisher Scientific, Foster City, CA) were used to assess the expression of 93 genes selected based on their selectivity and sensitivity to important hepatic receptors known to be modulated by environmental chemicals; importance in human hepatocyte functionality; and hepatotoxicity. […]
With `Cc1cc(C)c(O)c(C)c1`, the result was inactive. On to `CCCCCCCCCCCCCCCS(=O)(=O)Oc1ccccc1`, for which the molecule was classed as inactive. For `ClC1=C(Cl)C(Cl)(Cl)C(Cl)=C1Cl`, the molecule was classed as inactive. As to `C#C[C@]1(O)CC[C@H]2[C@@H]3CCC4=CC(=O)CC[C@@H]4[C@H]3CC[C@@]21C`, the outcome was inactive. Turning to `CC(C)CCCCCCOC(=O)CCCCC(=O)OCCCCCCC(C)C`, the molecule was called inactive. Take `CCCCC(CC)COC(=O)CCCCC(=O)OCc1ccccc1` (stereo not given): the molecule was called inactive. Consider `NC(=O)N1C(=O)C(C(=O)c2cc(Cl)cs2)c2cc(F)c(Cl)cc21` (stereo not given), for which the AC50 was 13.9 µM (active). Regarding `CN1CCN(c2ccccc2/C=C2\SCCN(c3ccc(Cl)c(Cl)c3)C2=O)CC1`, the molecule was called inactive. Take `Cc1oc(-c2ccccc2)nc1CCOc1ccc(C[C@H](Nc2ccccc2C(=O)c2ccccc2)C(=O)O)cc1`: the AC50 is 29.1 µM (active). As to `c1ccc2c(c1)Cc1ccccc1-2`, the outcome was inactive. On to `CC1=C(/C=C/C(C)=C/C=C/C(C)=C/C(=O)O)C(C)(C)CCC1`, for which the outcome was inactive. Consider `CCC(C)(C)C1CCC(O)CC1` (stereo not given), for which the call was inactive. For the molecule `Oc1cccc(O)c1`, the molecule was called inactive. Same read-out and setting: to `CCCCC(CC)COC(=O)CCCCC(=O)OCC(CC)CCCC` (stereo not given) belongs “inactive”; to `OCCC(F)(F)C(F)(F)C(F)(F)C(F)(F)C(F)(F)C(F)(F)F`, “inactive”. On the same count and under the same terms, to `CC(C)(C)CC(C)(C)c1ccc(O)c(-n2nc3ccccc3n2)c1` belongs “inactive”; to `C[C@@H]1C[C@H]2[C@@H]3CCC4=CC(=O)C=C[C@]4(C)[C@@]3(F)[C@@H](O)C[C@]2(C)[C@@]1(O)C(=O)COP(=O)(O)O`, “inactive”; to `O=C(OCCOCCOC(=O)c1ccccc1)c1ccccc1`, “inactive”. Same read-out and setting: the result for `CCCOC(=O)c1ccc(O)cc1` reads “inactive”; that for `CCCCCCCCCCCCN1CCCC1=O`, “inactive”. For the molecule `CN(C)C=O`, the result was inactive. For `O=C(O)Cc1cc(I)c(Oc2cc(I)c(O)c(I)c2)c(I)c1`, the concentration at half-maximal activity (AC50) was 54.9 µM (active). `OC1CCCCC1`: the result was inactive. Consider `CC(C)(C)c1cc(C(C)(C)C)c(O)c(C(C)(C)C)c1`, for which the call was inactive. In the case of `CCCCOCCO`, the molecule was called inactive. As for `CCCCCCC(=O)O`, the molecule was called inactive.

As for `CCc1nn(C2CCCCC2)c2cc(C3(C#N)CCC(C(=O)O)CC3)ccc12` (stereo not given), the concentration at half-maximal activity (AC50) was 11.4 µM (active). With `OC1CCC(C2CCCCC2)CC1` (stereo not given), the result was inactive. Take `c1ccc2cc3c(ccc4ccccc43)cc2c1`: the molecule was called inactive. As for `CC(C)(C)c1ccc(O)c(C(C)(C)C)c1`, the molecule was called inactive. Take `Oc1cc2ccccc2c2ccccc12`: the molecule was classed as inactive. In the case of `NC(=O)N(O)[C@@H]1C=C[C@H](Oc2cccc(Oc3ccc(F)cc3)c2)C1`, the outcome was inactive.

In the case of `CCc1ccc(CCOc2ccc(CC3SC(=O)NC3=O)cc2)nc1` (stereo not given), the AC50 was 50 µM (active). As to `OCCC(F)(F)C(F)(F)C(F)(F)C(F)(F)C(F)(F)C(F)(F)C(F)(F)C(F)(F)F`, the molecule was called inactive. On to `C=C(C)C(=O)OCCC(F)(F)C(F)(F)C(F)(F)C(F)(F)C(F)(F)C(F)(F)F`, for which the molecule was called inactive. For `O=[N+]([O-])c1ccc(O)cc1`, the result was inactive. Same read-out and setting: to `COc1ccc([N+](=O)[O-])cc1N` belongs “inactive”; to `CCCCCCCC(=O)O`, “inactive”. Regarding `CCN(CC)CCNc1ccc(CNC=O)c2sc3ccc(OC)cc3c(=O)c12`, the AC50 is 50 µM (active). Take `CC(=O)NC1(c2cccc(F)c2)CCN(CC[C@@]2(c3ccc(Cl)c(Cl)c3)CN(c3ccccc3)C(=O)CO2)CC1`: the result was inactive.
